The text below walks through data of PMC4336329 (PLoS ONE, 2015).

In all, about 310,000 compounds went through this assay and about 14,000 (4.5%) showed an effect of 50% or more. The effect is printed as a negative number. The sample holds strong results, similar compounds and a random draw of the others, so the mix is not that of the screen.
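Also: peak tail current of the secondary pulse compared with the same well before compound.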

Sequence of human ether-à-go-go-related gene (hERG) potassium channel (Q12809 whole entry, looked up): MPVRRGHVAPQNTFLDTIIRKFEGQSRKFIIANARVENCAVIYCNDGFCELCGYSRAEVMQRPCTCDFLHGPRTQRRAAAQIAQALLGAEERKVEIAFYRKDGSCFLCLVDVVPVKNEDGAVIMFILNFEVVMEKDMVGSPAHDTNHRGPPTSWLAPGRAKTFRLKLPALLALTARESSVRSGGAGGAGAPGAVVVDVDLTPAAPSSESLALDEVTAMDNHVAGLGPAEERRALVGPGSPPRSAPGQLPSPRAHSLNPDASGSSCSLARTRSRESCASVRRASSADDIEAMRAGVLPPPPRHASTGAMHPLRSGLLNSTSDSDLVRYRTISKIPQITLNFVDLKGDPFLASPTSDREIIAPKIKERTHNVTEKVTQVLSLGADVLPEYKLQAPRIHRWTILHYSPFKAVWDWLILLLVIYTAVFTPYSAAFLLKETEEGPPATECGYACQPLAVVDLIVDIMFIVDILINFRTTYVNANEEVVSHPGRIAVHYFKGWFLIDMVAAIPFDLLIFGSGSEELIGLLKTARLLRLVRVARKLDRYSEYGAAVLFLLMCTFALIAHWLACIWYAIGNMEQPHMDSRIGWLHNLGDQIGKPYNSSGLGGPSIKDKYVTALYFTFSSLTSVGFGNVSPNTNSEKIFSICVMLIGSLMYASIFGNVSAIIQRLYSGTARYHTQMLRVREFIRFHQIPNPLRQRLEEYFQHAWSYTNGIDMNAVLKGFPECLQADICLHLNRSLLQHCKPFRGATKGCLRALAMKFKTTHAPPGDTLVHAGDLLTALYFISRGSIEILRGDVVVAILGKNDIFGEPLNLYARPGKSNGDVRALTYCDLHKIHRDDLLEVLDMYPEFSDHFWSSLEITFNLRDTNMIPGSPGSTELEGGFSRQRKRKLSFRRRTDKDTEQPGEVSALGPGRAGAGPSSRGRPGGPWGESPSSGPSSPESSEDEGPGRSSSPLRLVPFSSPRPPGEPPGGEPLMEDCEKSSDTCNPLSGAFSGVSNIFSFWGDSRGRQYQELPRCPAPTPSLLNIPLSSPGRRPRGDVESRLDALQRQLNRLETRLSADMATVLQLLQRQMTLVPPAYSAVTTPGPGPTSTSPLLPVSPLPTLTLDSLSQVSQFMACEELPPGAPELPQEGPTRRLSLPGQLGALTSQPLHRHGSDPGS

This assay concerns the target human ether-à-go-go-related gene (hERG) potassium channel (human, UniProt Q12809). The assay is described as follows: primary screen, population patch clamp on CHO cells stably expressing hERG; higher = less effect of the substance.
Consider `Cc1ccc(C2=NNC(C(O)C(O)C(O)CO)S2)cc1` (centres unmarked), for which the “hERG current change (%, negative = inhibition) at 10uM” value was determined as 11.6%.

For the compound `CCn1c(SCC(=O)N/N=C/C(C)=C/c2ccco2)nnc1-c1ccccc1`, the “hERG current change (%, negative = inhibition) at 10uM” value is -55.1%.

For the compound `CCCNC(=S)Nc1ccc(Br)cc1`, the “hERG current change (%, negative = inhibition) at 10uM” value worked out at 11.8%.

With `CC(C)N1C(=O)C2ON(c3ccccc3)C(c3cccs3)C2C1=O` (centres unmarked), the “hERG current change (%, negative = inhibition) at 10uM” value is -16.6%.

With `O=C(Nc1cccc(-c2csc(Nc3ccccc3)n2)c1)c1ccccc1`, the “hERG current change (%, negative = inhibition) at 10uM” value amounted to 2.4%.

In the case of `COCCCNC(=O)C1CCN(C(=O)c2oc3cc4sc(N(C)C)nc4cc3c2C)CC1`, the “hERG current change (%, negative = inhibition) at 10uM” value was 7.03%.

Regarding `CCOC(=O)c1c(-c2ccccc2)nc2ccc(Cl)cn12`, the “hERG current change (%, negative = inhibition) at 10uM” value was 30%.

For `O=C(Nc1ccc(Br)cc1)/C(=C/c1cccc([N+](=O)[O-])c1)NC(=O)C1CCCCC1`, the “hERG current change (%, negative = inhibition) at 10uM” value is on record as -16%.

In the case of `COc1ccc(N2CCN(CCNC(=O)c3c(C)cc(=O)oc3C)CC2)cc1`, the “hERG current change (%, negative = inhibition) at 10uM” value is on record as -12.2%.

Regarding `O=C(CCOc1ccccc1)Nc1ccnn1C1CCN(CCc2ccccc2)CC1`, the “hERG current change (%, negative = inhibition) at 10uM” value is -65.1%.

In the case of `CC(=O)O[C@@H]1[C@H](OC(=O)CC(C)C)c2c(ccc3ccc(=O)oc23)OC1(C)C`, the “hERG current change (%, negative = inhibition) at 10uM” value is listed as -67.2%.

`O=C(CN1CCC(n2nnc3cc(C(F)(F)F)ccc32)CC1)Nc1ccc2c(c1)CCC2`: the “hERG current change (%, negative = inhibition) at 10uM” value turned out to be 1.83%.

Take `CCc1cccc(C)c1NC(=O)CN(C)Cc1ccccc1F.O=C(O)C(=O)O`: the “hERG current change (%, negative = inhibition) at 10uM” value was -23.8%.

Regarding `Cn1c(CC(=O)Nc2ccccc2)nnc1SCC(=O)NC1=NCCS1`, the “hERG current change (%, negative = inhibition) at 10uM” value was determined as 12.7%.

Consider `CCOC(=O)c1cn2nc(N3CCCC3)ccc2n1`, for which the “hERG current change (%, negative = inhibition) at 10uM” value was 1.32%.

Consider `COc1ccccc1NC(=O)N1CCC(NC(=O)C2CCCCC2)CC1`, for which the “hERG current change (%, negative = inhibition) at 10uM” value is listed as 5.27%.

As for `CC1=NNC(=O)C1CC(=O)N/N=C/c1ccc(C)o1` (centres unmarked), the “hERG current change (%, negative = inhibition) at 10uM” value came out at 10.7%.

For the compound `O=C(CNCc1cccs1)Nc1cc(S(=O)(=O)N2CCCC2)ccc1Cl`, the “hERG current change (%, negative = inhibition) at 10uM” value is -52%.

Take `CCN(CC)C(=O)Cn1cc(C(=O)C(=O)N2CCN(c3ccc(OC)cc3)CC2)c2ccccc21`: the “hERG current change (%, negative = inhibition) at 10uM” value was 16.1%.

With `CC(NC(=O)c1nn(C)c(=O)c2ccccc12)c1ccc(F)cc1` (centres unmarked), the “hERG current change (%, negative = inhibition) at 10uM” value is on record as -3.84%.

`COc1cc(C(=O)NCCCc2nc3ccccc3n2Cc2cc(C)ccc2C)cc(OC)c1OC`: the “hERG current change (%, negative = inhibition) at 10uM” value is recorded as -33.6%.

Consider `Cc1ccc(C)c(Cn2c3ccccc3c3cnn(CC(=O)NCCN4CCOCC4)c(=O)c32)c1`, for which the “hERG current change (%, negative = inhibition) at 10uM” value worked out at -45%.

Regarding `CCCCCOc1ccc(CSC2=NCCN2)cc1[N+](=O)[O-]`, the “hERG current change (%, negative = inhibition) at 10uM” value was -80.2%.

Regarding `COc1ccc(/C=N/Nc2cc(C)nc3ccccc23)cc1`, the “hERG current change (%, negative = inhibition) at 10uM” value is -63.3%.

In the case of `O=C(/C=C/c1ccc(F)cc1)NC(=S)Nc1ccccc1`, the “hERG current change (%, negative = inhibition) at 10uM” value was 4.35%.

For the compound `COC(=O)CN1C(=O)COc2ccc(S(=O)(=O)N3CCCCCC3)cc21`, the “hERG current change (%, negative = inhibition) at 10uM” value is -7.44%.

In the case of `N#Cc1cccc(S(=O)(=O)Nc2c(NC3CCCCC3)c3ccccc3oc2=O)c1`, the “hERG current change (%, negative = inhibition) at 10uM” value was -53.9%.

In the case of `CC1CCCN(C(=O)COC(=O)c2cc([N+](=O)[O-])ccc2N2CCOCC2)C1` (centres unmarked), the “hERG current change (%, negative = inhibition) at 10uM” value was -14.6%.

Consider `Cc1c(C(=O)NC2CCN(Cc3ccccc3)C2)oc2c(Cl)cccc12` (centres unmarked), for which the “hERG current change (%, negative = inhibition) at 10uM” value is on record as -71.8%.

With `CCc1ccc(OCC(=O)Nc2ccc(S(=O)(=O)Nc3cc(C)on3)cc2)c(Br)c1`, the “hERG current change (%, negative = inhibition) at 10uM” value is listed as -19.7%.

`Br.CC(C)(C)C(=O)CN1C2=NCCN2c2ccccc21`: the “hERG current change (%, negative = inhibition) at 10uM” value is recorded as -32.1%.

In the case of `COc1ccc(S(=O)(=O)Nc2ccc3c(c2)n(C)c(=O)n3C)cc1C`, the “hERG current change (%, negative = inhibition) at 10uM” value is given as 2.39%.

Consider `CCCN(Cc1nnc(-c2cccs2)o1)C(=O)c1cccc(S(=O)(=O)N2CCOCC2)c1`, for which the “hERG current change (%, negative = inhibition) at 10uM” value was -25.3%.

For the compound `CCOC(=O)CN1C(=O)CSc2ccccc21`, the “hERG current change (%, negative = inhibition) at 10uM” value is given as 0.699%.

Regarding `COc1ccccc1CCN1CCCC(CN(C)CC(C)(C)CO)C1` (centres unmarked), the “hERG current change (%, negative = inhibition) at 10uM” value amounted to -0.609%.

As for `N/C(=N\[N+](=O)[O-])N1CCN(C(=O)c2ccccc2)CC1`, the “hERG current change (%, negative = inhibition) at 10uM” value is 24.8%.

With `S=C(Nc1ccc2nc(-c3ccccn3)c(-c3ccccn3)nc2c1)N1CCCCCC1`, the “hERG current change (%, negative = inhibition) at 10uM” value is recorded as -15.6%.

On to `COCCNC(=O)CSc1ncnc2sc(-c3ccccc3)cc12`, for which the “hERG current change (%, negative = inhibition) at 10uM” value is 2.83%.

For `O=C(NCCC1=CCCCC1)c1cc(-c2ccncc2)nc2ccccc12`, the “hERG current change (%, negative = inhibition) at 10uM” value was 6.78%.

In the case of `CC(C)CCN1CCN(Cc2cc(F)ccc2-n2cccn2)CC1CCO` (centres unmarked), the “hERG current change (%, negative = inhibition) at 10uM” value amounted to -25.8%.

For `COC(=O)c1oc2ccc(Br)cc2c1NC(=O)CCCN1C(=O)c2ccccc2C1=O`, the “hERG current change (%, negative = inhibition) at 10uM” value is reported as 17.1%.

As to `CS(=O)(=O)c1ccc2nc(NC(=O)c3ccc(N4CCCC4=O)cc3)sc2c1`, the “hERG current change (%, negative = inhibition) at 10uM” value is 13.3%.

As to `CC(=O)c1cccc(NC(=S)N2CCCC2)c1`, the “hERG current change (%, negative = inhibition) at 10uM” value is 9.57%.

Consider `CCc1cccc(C)c1NC(=O)Cn1nc(C)n2cccc2c1=O`, for which the “hERG current change (%, negative = inhibition) at 10uM” value is given as 22.9%.

As to `COc1ccc(C(=O)NCc2nnc(SCC(=O)Nc3nnc(C)s3)o2)cc1`, the “hERG current change (%, negative = inhibition) at 10uM” value is given as 14.5%.

In the case of `CN(C)C1=NCCN1CCCC1CCCC1`, the “hERG current change (%, negative = inhibition) at 10uM” value is -51%.

On to `CCC(CC)NC(=O)c1cc2c(C)nn(Cc3ccccc3Cl)c2s1`, for which the “hERG current change (%, negative = inhibition) at 10uM” value is reported as 10.9%.

For `O=C(NCc1cccnc1)c1ccc(=O)oc1`, the “hERG current change (%, negative = inhibition) at 10uM” value is on record as -8.85%.

Consider `CCOC(=O)c1c(NC(=O)Cc2ccccc2)sc2c1CCN(CC)C2.Cl`, for which the “hERG current change (%, negative = inhibition) at 10uM” value is listed as -65.3%.

For `COc1ccc(C(CCN2CCN(c3ccccc3)CC2)c2c(OC)cc(OC)c3c(-c4ccccc4)cc(=O)oc23)cc1` (centres unmarked), the “hERG current change (%, negative = inhibition) at 10uM” value was determined as -9.55%.

On to `COc1ccc(CN(C)C(=S)Nc2ccc(OC(F)F)cc2)cc1`, for which the “hERG current change (%, negative = inhibition) at 10uM” value was -58.9%.

Take `CSc1ccc(CNc2ncc(-c3cccc([N+](=O)[O-])c3)n2C)cc1.O=C(O)C(=O)O`: the “hERG current change (%, negative = inhibition) at 10uM” value is given as -66.4%.

For the compound `O=[N+]([O-])c1cccc(S(=O)(=O)Nc2ccc(Cc3ccncc3)cc2)c1`, the “hERG current change (%, negative = inhibition) at 10uM” value was -72.2%.

With `Cn1ncc(Cl)c1C(=O)NCc1ccc(Cl)cc1`, the “hERG current change (%, negative = inhibition) at 10uM” value was -13.3%.

As to `CCOC(=O)c1cnc2c(CC)cccc2c1NCCN1CCOCC1`, the “hERG current change (%, negative = inhibition) at 10uM” value was determined as -44.4%.

With `COc1ccccc1-n1c(SCC(=O)NCC2CCCO2)nc2c([nH]c3ccccc32)c1=O` (centres unmarked), the “hERG current change (%, negative = inhibition) at 10uM” value was 9.22%.

For `CCN(CC)S(=O)(=O)c1cccc(NC(=O)COC(=O)c2n[nH]c(=O)c3ccccc23)c1`, the “hERG current change (%, negative = inhibition) at 10uM” value is -2.07%.

Consider `Cn1c(N2CCCC2)nc2c1c(=O)n(Cc1ccc(F)cc1)c(=O)n2C`, for which the “hERG current change (%, negative = inhibition) at 10uM” value is listed as 0.592%.

`C[C@]12CS(=O)(=O)C[C@H]1SC(=S)N2c1ccccc1`: the “hERG current change (%, negative = inhibition) at 10uM” value worked out at -0.916%.

For the compound `COCCNCC(=O)Nc1ccc(OC(F)(F)F)cc1.Cl`, the “hERG current change (%, negative = inhibition) at 10uM” value is -33.9%.

Take `O=C(/C(=C(/[O-])c1ccccc1)[n+]1ccccc1)c1ccc([N+](=O)[O-])cc1`: the “hERG current change (%, negative = inhibition) at 10uM” value was 6.47%.

`CCOC(=O)N1CCN(Cc2nc3cc(NC(C)=O)ccc3n2CC)CC1`: the “hERG current change (%, negative = inhibition) at 10uM” value was 14.9%.

On to `O=C(NCc1ccc(F)cc1)c1cccnc1`, for which the “hERG current change (%, negative = inhibition) at 10uM” value is listed as 9.37%.

Consider `O=C(Nc1ccc(C(=O)N2CCN(c3ccccn3)CC2)cc1)c1ccc(Br)o1`, for which the “hERG current change (%, negative = inhibition) at 10uM” value is -66.7%.

In the case of `Cc1ccccc1C(=O)c1ccc2c(c1)n(C)c(=O)n2C`, the “hERG current change (%, negative = inhibition) at 10uM” value is listed as 2.11%.
